# Source: PubChem BioAssay (NCI)
# About 83,000 compounds went through this panel and 20% of them were active in at least one assay; those are over-represented in the sample as a whole.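 Each cell line was grown in a 96-well plate and treated with one concentration of compound for 48 hours. Values below 10 were considered active.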 Unmarked numbers belong to inactive results. Calls of active or inactive are those of the source.
# What was measured:
# Assay in all cases: NCI-60 one-dose screen, 48 h (100 = growth as untreated, 0 = no growth, -100 = all killed)
# Details in all cases: 10 µM unless noted
# [1] = system: SR leukemia
# [2] = system: RPMI-8226 leukemia
# [3] = system: OVCAR-8 ovarian
# [4] = system: OVCAR-5 ovarian
# [5] = system: OVCAR-4 ovarian
# [6] = system: SK-OV-3 ovarian
# [7] = system: IGROV1 ovarian
# [8] = system: OVCAR-3 ovarian
# [9] = system: HS 578T breast
# [10] = system: NCI/ADR-RES ovarian
SMILES,growth [1],growth [2],growth [3],growth [4],growth [5],growth [6],growth [7],growth [8],growth [9],growth [10]
N#Cc1cnc2cc(OC[C@@H](O)CO)c(NC(=O)CC3CSSC3)cc2c1Nc1ccc(OCc2cccc(F)c2)c(Cl)c1,1.96% (active),-29.7% (active),-48.2% (active),-72.8% (active),-64.4% (active),-86.2% (active),-56% (active),-81.3% (active),-39.8% (active),85.9%
CC(=O)O[C@H]1CC[C@]2(C)[C@H]3C(=O)C=C4[C@@H]5C[C@](C)(C(=O)N6CCCNCC6)CC[C@]5(C)CC[C@@]4(C)[C@]3(C)CC[C@H]2C1(C)C,-17.3% (active),-32.3% (active),-24.6% (active),8.24% (active),-5.14% (active),70.6%,-80.5% (active),-86.4% (active),96.2%,-41.6% (active)
NCCn1cc(-c2nc(-c3c[nH]c4ncccc34)cs2)c2cc(Br)ccc21,15.2%,43.3%,91.6%,89.4%,54.7%,90.8%,43.6%,82.4%,83.1%,90%
Clc1ccc(Cn2cc(-c3nc4ccc(Br)nc4n3Cc3ccc(Cl)cc3)c3cccnc32)cc1,61%,67.6%,77.2%,96.9%,87.6%,80.9%,77.3%,93.5%,92.7%,90.8%
COc1cccc(-c2nn(-c3ccccc3)cc2-c2ccnc(NCCNS(=O)(=O)c3cccc(F)c3)c2)c1,9.17% (active),23.7%,20.2%,64.9%,31.1%,46.6%,38%,40.4%,40.2%,22.1%
Oc1cccc2ccc(N/N=C/c3cc(CN4CCCCC4)c(O)c4ncccc34)nc12,-12.7% (active),0.883% (active),8.27% (active),36.4%,8.09% (active),-30.5% (active),14.3%,7.62% (active),17.1%,8.58% (active)
CC(C)(C)c1ccc(OCCCCCCCN2CCNCC2)cc1,-10.4% (active),-17% (active),71.3%,68.5%,54%,81.5%,52%,62%,24.9%,71.7%
COc1ccc(C(=O)/C=C/c2cc(-c3cc(OC)c(OC)c(OC)c3)n[nH]2)cc1OC,-15.6% (active),-36% (active),-4.15% (active),32.9%,13.3%,51.6%,-5.47% (active),-55.3% (active),57.1%,15%
COC(=O)[C@]12CC[C@@H](C(C)=O)[C@@H]1[C@H]1CC[C@@H]3[C@@]4(C)C/C(=C/c5cccnc5)C(=O)C(C)(C)[C@@H]4CC[C@@]3(C)[C@]1(C)CC2,12.3%,2.88% (active),38.7%,114%,26.7%,93.7%,85.8%,49%,74.8%,52.5%
N#C/C(=C\c1ccc(-c2ccc(Br)cc2)o1)c1nc(-c2ccco2)cs1,95.6%,61.4%,99.8%,63.4%,-6.53% (active),91%,60.9%,106%,100%,99.8%
COc1cccc(-c2nn(-c3ccccc3)cc2-c2ccnc(NCCNS(=O)(=O)c3ccc(C(F)(F)F)cc3)c2)c1,-16.1% (active),-4.8% (active),15.7%,24.9%,31.2%,24.5%,28%,7.03% (active),33.9%,16.9%
C/C(=C(/c1ccccc1)c1ccc(N2C(=O)c3cccc4c(NCc5ccccc5)ccc(c34)C2=O)cc1)c1ccccc1,83.6%,102%,95%,102%,101%,111%,94.8%,110%,96%,97.9%
CC1(C)c2ccccc2C(=O)C1(Br)Cc1ccccc1 (stereo not given),53.5%,46.8%,93%,73.7%,63.6%,110%,92.5%,65.4%,84.1%,72.8%
